# According to the supplement of paper PMC8975748:
# Where a name gives a salt, the structure may show the parent alone. ± gives the standard deviation of the averaged measurements.
# Assays:
# [1] = tested on: Saccharomyces cerevisiae BY4741 SeMeCo community; experiment: mean cell size (pixel area) (pixels); higher = larger cells; conditions: 10 µM; 24 h; SM minimal medium
# In short: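 The test system was a fluorescent Saccharomyces cerevisiae BY4741 community with four plasmids, each restoring one auxotrophy and carrying a fluorescent marker. Cells were grown for 24 h in SM medium with drug at a final 10 µM in 384-well plates, then fixed with paraformaldehyde and imaged by automated confocal microscopy for Harmony analysis of mean cell pixel area per well. Values represent the average of 3 replicates. Same SeMeCo high-content imaging drug screen: Selleck FDA-approved drugs at 10 µM, 24 h in SM medium, 384-well plates, 3 replicates.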
# [2] = tested on: Saccharomyces cerevisiae BY4741 SeMeCo community; experiment: z-score of prototroph abundance vs DMSO median; higher = larger share of this subpopulation than in DMSO controls; conditions: 10 µM; 24 h; SM minimal medium; subpopulation (auxotrophy): Prototroph
# In short: (§1)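 Scoring was based on each subpopulation's abundance, expressed as a z-score against the vehicle-well median. A Saccharomyces cerevisiae BY4741 community with four plasmids, each restoring one auxotrophy and encoding a distinct fluorescent protein, was pre-grown overnight to OD600 1.0, diluted to 0.3, and added at 70 µl to 384-well plates acoustically predosed with library drugs (10 µM final). It then grew 24 h in minimal SM medium before paraformaldehyde fixation and automated confocal microscopy, with single-auxotroph fluorescent strains setting thresholds and autofluorescence correction.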
# [3] = tested on: Saccharomyces cerevisiae BY4741 SeMeCo community; experiment: z-score of subpopulation abundance vs DMSO median, subpopulation auxotrophic for M; higher = larger share of this subpopulation than in DMSO controls; conditions: 10 µM; 24 h; SM minimal medium; subpopulation (auxotrophy): M
# In short: as §1
# [4] = tested on: Saccharomyces cerevisiae BY4741 SeMeCo community; experiment: z-score of subpopulation abundance vs DMSO median, subpopulation auxotrophic for L; higher = larger share of this subpopulation than in DMSO controls; conditions: 10 µM; 24 h; SM minimal medium; subpopulation (auxotrophy): L
# In short: as §1
# [5] = tested on: Saccharomyces cerevisiae BY4741 SeMeCo community; experiment: z-score of subpopulation abundance vs DMSO median, subpopulation auxotrophic for U; higher = larger share of this subpopulation than in DMSO controls; conditions: 10 µM; 24 h; SM minimal medium; subpopulation (auxotrophy): U
# In short: as §1
# [6] = tested on: Saccharomyces cerevisiae BY4741 SeMeCo community; experiment: z-score of subpopulation abundance vs DMSO median, subpopulation auxotrophic for H; higher = larger share of this subpopulation than in DMSO controls; conditions: 10 µM; 24 h; SM minimal medium; subpopulation (auxotrophy): H
# In short: as §1
# [7] = tested on: Saccharomyces cerevisiae BY4741 SeMeCo community; experiment: z-score of subpopulation abundance vs DMSO median, subpopulation auxotrophic for LU; higher = larger share of this subpopulation than in DMSO controls; conditions: 10 µM; 24 h; SM minimal medium; subpopulation (auxotrophy): LU
# In short: as §1
# [8] = tested on: Saccharomyces cerevisiae BY4741 SeMeCo community; experiment: z-score of subpopulation abundance vs DMSO median, subpopulation auxotrophic for LM; higher = larger share of this subpopulation than in DMSO controls; conditions: 10 µM; 24 h; SM minimal medium; subpopulation (auxotrophy): LM
# In short: as §1
# [9] = tested on: Saccharomyces cerevisiae BY4741 SeMeCo community; experiment: z-score of subpopulation abundance vs DMSO median, subpopulation auxotrophic for HM; higher = larger share of this subpopulation than in DMSO controls; conditions: 10 µM; 24 h; SM minimal medium; subpopulation (auxotrophy): HM
# In short: as §1
# [10] = tested on: Saccharomyces cerevisiae BY4741 SeMeCo community; experiment: z-score of subpopulation abundance vs DMSO median, subpopulation auxotrophic for HU; higher = larger share of this subpopulation than in DMSO controls; conditions: 10 µM; 24 h; SM minimal medium; subpopulation (auxotrophy): HU
# In short: as §1
# [11] = tested on: Saccharomyces cerevisiae BY4741 SeMeCo community; experiment: z-score of subpopulation abundance vs DMSO median, subpopulation auxotrophic for UM; higher = larger share of this subpopulation than in DMSO controls; conditions: 10 µM; 24 h; SM minimal medium; subpopulation (auxotrophy): UM
# In short: as §1
# [12] = tested on: Saccharomyces cerevisiae BY4741 SeMeCo community; experiment: z-score of subpopulation abundance vs DMSO median, subpopulation auxotrophic for HL; higher = larger share of this subpopulation than in DMSO controls; conditions: 10 µM; 24 h; SM minimal medium; subpopulation (auxotrophy): HL
# In short: as §1
# [13] = tested on: Saccharomyces cerevisiae BY4741 SeMeCo community; experiment: z-score of subpopulation abundance vs DMSO median, subpopulation auxotrophic for HLU; higher = larger share of this subpopulation than in DMSO controls; conditions: 10 µM; 24 h; SM minimal medium; subpopulation (auxotrophy): HLU
# In short: as §1
# [14] = tested on: Saccharomyces cerevisiae BY4741 SeMeCo community; experiment: z-score of subpopulation abundance vs DMSO median, subpopulation auxotrophic for HLM; higher = larger share of this subpopulation than in DMSO controls; conditions: 10 µM; 24 h; SM minimal medium; subpopulation (auxotrophy): HLM
# In short: as §1
# [15] = tested on: Saccharomyces cerevisiae BY4741 SeMeCo community; experiment: z-score of subpopulation abundance vs DMSO median, subpopulation auxotrophic for HUM; higher = larger share of this subpopulation than in DMSO controls; conditions: 10 µM; 24 h; SM minimal medium; subpopulation (auxotrophy): HUM
# In short: as §1
# [16] = tested on: Saccharomyces cerevisiae BY4741 SeMeCo community; experiment: z-score of subpopulation abundance vs DMSO median, subpopulation auxotrophic for LUM; higher = larger share of this subpopulation than in DMSO controls; conditions: 10 µM; 24 h; SM minimal medium; subpopulation (auxotrophy): LUM
# In short: as §1
# [17] = tested on: Saccharomyces cerevisiae BY4741 SeMeCo community; experiment: z-score of subpopulation abundance vs DMSO median, subpopulation auxotrophic for HLUM; higher = larger share of this subpopulation than in DMSO controls; conditions: 10 µM; 24 h; SM minimal medium; subpopulation (auxotrophy): HLUM
# In short: as §1
Compound,mean cell size [1],z-score of prototroph abundance [2],z-score of subpopulation abundance [3],z-score of subpopulation abundance [4],z-score of subpopulation abundance [5],z-score of subpopulation abundance [6],z-score of subpopulation abundance [7],z-score of subpopulation abundance [8],z-score of subpopulation abundance [9],z-score of subpopulation abundance [10],z-score of subpopulation abundance [11],z-score of subpopulation abundance [12],z-score of subpopulation abundance [13],z-score of subpopulation abundance [14],z-score of subpopulation abundance [15],z-score of subpopulation abundance [16],z-score of subpopulation abundance [17]
CCn1cc(C(=O)O)c(=O)c2cc(F)c(N3CCNCC3)cc21 [Norfloxacin],12.3 ± 0.21,0.05,0.77,-0.15,-0.7,0.31,-0.24,0.65,0.41,-0.03,-0.54,0.28,-0.16,-0.51,0.46,-0.23,
O=C(CCCN1CCC(O)(c2ccc(Cl)cc2)CC1)c1ccc(F)cc1 [Haloperidol],12.4 ± 0.2,0.57,-0.16,0.68,,-0.68,-0.75,0.48,-0.68,-0.95,-0.69,0.01,0.13,-0.12,-0.8,-0.06,
Nc1nc(O)c2ncn(CCC(CO)CO)c2n1 [Penciclovir],12.4 ± 0.4,-0.05,-0.61,-0.31,0.53,0.22,0.58,-0.19,,0.29,0.66,,-0.33,-0.62,0.59,-0.73,-0.97
N=C(N)NC(=N)N1CCOCC1 [Moroxydine HCl],12.4 ± 0.078,,-0.15,-0.09,,-0.19,0.31,0.58,-0.15,-0.45,0.37,-0.09,0.08,-0.37,-0.28,0.38,
NC(CO)(CO)CO [Trometamol],12.2 ± 0.18,-0.35,0.08,0.58,0.6,-0.42,0.36,-0.62,-0.48,,,0,-0.13,-0.69,-0.08,,
CC[C@@]1(O)C(=O)OCc2c1cc1n(c2=O)Cc2cc3cc(O)ccc3nc2-1 [Hydroxy Camptothecine],12.5 ± 0.14,1.27,3.88,2.31,-5.21,3.18,-3.85,3.19,3.39,-4.32,-4.43,2.22,-1.2,1.86,-1.9,,
Nc1c(CC(=O)O)cccc1C(=O)c1ccc(Br)cc1 [Bromfenac Sodium],12.5 ± 0.043,-0.27,0.38,-0.45,0.73,-0.02,-0.11,-0.28,-0.15,0.19,0.59,-0.68,-0.92,-0.09,0.05,0.39,
Nc1ccc(S(=O)(=O)Nc2cnc3ccccc3n2)cc1 [Sulfaquinoxaline sodium],12 ± 0.22,,1.16,-1.08,1.01,-1.04,0.22,0.34,,1.05,1.56,-0.29,0.31,-0.05,0.79,0.81,-0.23
CO[C@@H]1[C@@H](O[C@@H]2O[C@H](C)[C@@H](O[C@H]3C[C@@](C)(O)[C@@H](O)[C@H](C)O3)[C@H](N(C)C)[C@H]2O)[C@@H](CC=O)C[C@@H](C)[C@@H](O[C@H]2CC[C@H](N(C)C)[C@@H](C)O2)/C=C/C=C/C[C@@H](C)OC(=O)C[C@H]1OC(C)=O [Acetylspiramycin (ASPM)],12.3 ± 0.32,-0.27,-0.27,1.91,-1.32,1,0.65,1.53,,-0.58,-0.94,1.77,1.65,0.23,0.11,1.09,1.07
CN(C)CCOc1ccc(/C(=C(/CCCl)c2ccccc2)c2ccccc2)cc1 [Toremifene Citrate],12.1 ± 0.2,,-0.37,0.06,0.79,2.17,0.34,0.69,0.66,2.51,0.54,1.37,1.1,1.44,0.27,0.81,
NC[C@@H]1O[C@H](O[C@H]2[C@@H](O)[C@H](O[C@@H]3[C@@H](O)[C@H](N)C[C@H](N)[C@H]3O[C@H]3O[C@H](CO)[C@@H](O)[C@H](O)[C@H]3N)O[C@@H]2CO)[C@H](N)[C@@H](O)[C@@H]1O [Paromomycin Sulfate],12.31 ± 0.12,-0.33,1.04,0.88,-0.06,0.2,-0.04,1.42,,-0.92,-0.2,,-0.44,0.02,0.69,0.8,0.85
C[C@](N)(Cc1ccc(O)c(O)c1)C(=O)O [Methyldopa],12.3 ± 0.034,0.97,-1.02,-0.9,-0.29,0.34,-0.35,-0.77,-0.81,-0.06,-0.7,-0.91,-0.36,-0.36,-0.27,,
c1ccc(C2CN3CCSC3=N2)cc1 (stereo unspecified) [Tetramisole HCl],11.9 ± 0.12,0.24,-0.44,0.54,-0.11,-0.14,-0.21,0.13,,0.01,,0.08,0.35,-0.45,-0.09,0.46,0.92
CC1(C)S[C@@H]2[C@H](NC(=O)[C@H](C(=O)O)c3ccsc3)C(=O)N2[C@H]1C(=O)O [Ticarcillin sodium],12.4 ± 0.22,-0.89,1.32,2.72,-0.93,0.6,1.74,2.06,,-0.4,-0.45,2.48,1.46,1.43,0.83,1.35,1.75
